Nine molecules from PubChem BioAssay AID2283364 (EPA ToxCast) can be followed below.

This assay concerns the target human FK-506 Binding Protein (FKBP12), FKBP1A (gene 2280) (UniProt P62942). Kind of assay: NVS_OR_hFKBP12: NovaScreen (NVS) Nuclear Receptor Binding Assay for human FK-506 Binding Protein (FKBP12). How it is done:
NVS_OR_hFKBP12 is a biochemical, single-readout assay that uses extracted gene-proteins from E. coli in a cell-free assay. Measurements were taken 0.75 hour after chemical dosing in a 48-well plate.NVS_OR_hFKBP12 is one of one assay component(s) measured or calculated from the NVS_OR_hFKBP12 assay. It is designed to make measurements of radioligand binding, a form of binding reporter, as detected with scintillation counting signals by Filter-based radiodetection technology.Data from the assay component NVS_OR_hFKBP12 was analyzed into 1 assay endpoint. This assay endpoint, NVS_OR_hFKBP12, was analyzed in the positive analysis fitting direction relative to DMSO as the negative control and baseline of activity. Using a type of binding reporter, loss-of-signal activity can be used to understand changes in the binding as they relate to the gene FKBP1A. Furthermore, this assay endpoint can be referred to as a primary readout, because the performed assay has only produced 1 assay endpoint. To generalize the intended target to other relatable targets, this assay endpoint is annotated to the misc protein intended target family, where the subfamily is chaperone.
Binding assays used specific radioligands (tritiated, iodinated) with non-radioactive competitive displacement ligands in agonist or antagonist protocols (as indicated) and various reference compounds and inhibitors to titrate specific binding to receptors and transporters. Most enzyme assays (CYPs, kinases, phosphatases, proteases, HDACs) used recombinant protein and specific substrates (fluorescence mostly, some colorimetric and radioactive) and inhibitors, followed by a biochemical separation of substrate and product. All assays for the biochemical HTS were initially run in duplicate at a single concentration (10 uM for CYP450 assays and 25 uM for all others). Assay-chemical combinations meeting a pre-defined threshold (e.g., 30% inhibition and other criteria defined below) were then run in singleton concentration-response format with maximum concentration of 20 uM for CYPs and 50 uM for all others. Each assay was run with positive and negative controls, and concurrent controls on every plate. The follow-up (secondary) screen tested active chemical-pairs in concentration series, as well as a few additional assays not tested in the primary screen, some selected negative inactives, and several cases re-run in the concentration series for confirmatory purposes.

SMILES strings stand for the structures. Inconclusive results are not listed. The source made the active and inactive calls. Rule for the calls: active = hit-call score of the fitted dose curve at least 0.9, where 1 is the maximum; inconclusive = response in the unintended direction; inactive = score below 0.9.

human FK-506 Binding Protein (FKBP12), FKBP1A (gene 2280), sequence (P62942 whole entry, looked up): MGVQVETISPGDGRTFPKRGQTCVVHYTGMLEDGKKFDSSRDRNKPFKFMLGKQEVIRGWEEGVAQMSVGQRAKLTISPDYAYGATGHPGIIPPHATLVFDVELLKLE

Take `CC[C@H](C)[C@H]1O[C@]2(C=C[C@@H]1C)C[C@@H]1C[C@@H](C/C=C(\C)[C@@H](O[C@H]3C[C@H](OC)[C@@H](O[C@H]4C[C@H](OC)[C@@H](O)[C@H](C)O4)[C@H](C)O3)[C@@H](C)/C=C/C=C3\CO[C@@H]4[C@H](O)C(C)=C[C@@H](C(=O)O1)[C@]34O)O2` (tested in a mixture with another compound): the molecule was classed as inactive.

`CO/N=C(/C1=NOCCO1)c1ccccc1Oc1ncnc(Oc2ccccc2Cl)c1F`: the result was inactive.

As for `c1ccc(-c2ccccc2)cc1`, the call was inactive.

Consider `COC(=O)C=C(C)OP(=O)(OC)OC`, for which the result was inactive.

Turning to `Cc1cc(C)nc(NC(=O)NS(=O)(=O)c2ccccc2C(=O)OC2COC2)n1`, the molecule was classed as inactive.

With `CNC(=O)Oc1ccccc1OC(C)C`, the outcome was inactive.

For `COP(=S)(OC)SCn1nnc2ccccc2c1=O`, the outcome was inactive.

On to `O=C(O)c1nc(Cl)ccc1Cl`, for which the molecule was called inactive.

As to `Cc1ccn2nc(S(=O)(=O)Nc3c(F)cccc3F)nc2n1`, the molecule was called inactive.
